These results are taken from PubChem BioAssay (Tox21).

Activity calls are given as the source filed them. Where a call stands in place of a potency, no number is given. Calls come from the whole dose curve; as a rule, active = well fitted curve in the direction sought with a large enough effect in the repeat runs; inconclusive = weak or mixed curves; inactive = flat fitted curve, though single readings scatter.

The assay in a line: qHTS assay to test for compound auto fluorescence at 460 nm (blue) in HEK293 cells (AID 720678). The conditions noted are these: blue autofluorescence 405/460 nm; series mostly up to 46 µM. The source says:
National Center for Advancing Translational Sciences [NCATS]
NIH Chemical Genomics Center [NCGC]
U.S. Environmental Protection Agency [EPA]
National Institutes of Environmental Health Sciences [NIEHS]
National Toxicology Program [NTP]
U.S. Food and Drug Administration [FDA]
Compound auto fluorescence often interferes with screening of the compound library against various biological targets and signaling pathways. Some of these compounds may have fluorophoric properties. Such properties may interfere with the assay outputs resulting in false positives and/or negatives. To decrease such complications and ensure the compound activities are relevant in terms of biological response, the Tox21 10K compound library was screened for auto fluorescence.
From the fluorophores used as reporter signals in our screening assays, the auto fluorescence equivalencies of compounds against three fluorophores have been evaluated: Triamterene, Fluorescein and Rose Bengal sodium for blue, green and red fluorescence, respectively. The fluorescence intensities were measured using Excitation/Emission wavelengths at 405/460nm, 485/535nm and 540/590nm for blue, green and red labels, respectively. This assay includes the blue fluorescence data.
Tox21 Assay Protocol Summary:
2,000 HEK293 cells in 5 uL of culture medium containing 10% dialyzed FBS per well were dispensed into black wall/clear bottom 1536-well plates using a Multidrop Combi Dispenser (Thermo Scientific). The assay plates were incubated for 4-5 hr at 37C to allow cell attachment to the well bottom, followed by the transfer of 23 nL compound or DMSO vehicle by a pintool work station (Kalypsys, San Diego, CA). After the assay plates were incubated overnight at 37C and 5% CO2, fluorescence intensities in the assay plates were measured by an Envision (PerkinElmer, Shelton, CT) plate reader using three labels for measuring blue, green and red fluorescence at […] 460, 535 and 590nm respectively.
On the technique in general: qHTS replaces the single test concentration by a dilution series.
In the case of `Cc1ccc2ccccc2c1C`, the Potency entry was “inactive”.

Take `Oc1cccc[c]1[Hg][Cl]`: the Potency result was “inactive”.

In the case of `CCCCCc1cc(O)c2c(c1)OC(C)(C)c1ccc(C)cc1-2`, the Potency result was “inactive”.

As to `O=C1CCO1`, the Potency entry is “inactive”.

As for `CC1(C)[C@H](C=C(Cl)Cl)[C@H]1C(=O)OCc1c(F)c(F)cc(F)c1F`, the Potency entry is “inactive”.

As to `CNC(C)C(O)c1ccc(O)cc1` (stereo not given), the Potency entry was “inactive”.

`CC(C)C[C@H]1C(=O)N2CCC[C@H]2[C@]2(O)O[C@](NC(=O)[C@@H]3C[C@@H]4c5cccc6[nH]cc(c56)C[C@H]4N(C)C3)(C(C)C)C(=O)N12`: the Potency entry was “inactive”.

On to `CC(=O)OO`, for which the Potency entry was “inactive”.

Turning to `CNC1(c2ccccc2Cl)CCCCC1=O` (stereo not given), the Potency entry was “inactive”.

Consider `CC(C)=CCN1CC[C@]2(C)c3cc(O)ccc3C[C@H]1[C@H]2C`, for which the Potency entry is “inactive”.

Consider `CCCSc1cc(OC)c(CCN)cc1OC`, for which the Potency result was “inactive”.

On to `C=CC[C@]1(O)CC[C@H]2[C@@H]3CCC4=CCCC[C@@H]4[C@H]3CC[C@@]21C`, for which the Potency entry was “inactive”.

As for `CCCC(C)C1(CC)C(=O)NC(=O)NC1=O` (stereo not given), the Potency entry was “inactive”.

Turning to `C[N+]1([O-])[C@@H]2CC[C@H]1CC(OC(=O)C(CO)c1ccccc1)C2` (stereo not given in full), the Potency result is “inactive”.

As for `CCC(=O)O[C@@](Cc1ccccc1)(c1ccccc1)[C@@H](C)CN(C)C`, the Potency entry is “inactive”.

As for `O=C(CCl)c1ccc(Oc2ccc(C(=O)CCl)cc2)cc1`, the Potency result is “inactive”.

On to `O=C1C=C2C=C[C@@H]3C[C@@]2(O1)[C@H]1CCCCN31`, for which the Potency entry is “inactive”.

Consider `C[C@]12CC[C@H]3[C@@H](CCC4=CC(=O)CC[C@@]43C)[C@@H]1CC[C@H]2O`, for which the Potency result was “inactive”.

Consider `CN[C@@H](C)Cc1ccccc1`, for which the Potency entry was “inactive”.

Consider `CN[C@]1(c2ccccc2Cl)CCCCC1=O`, for which the Potency result is “inactive”.

For the compound `CCCCCCC(=O)O[C@H]1CC[C@H]2[C@@H]3CC[C@H]4CC(=O)C=C(C)[C@]4(C)[C@H]3CC[C@]12C`, the Potency entry is “inactive”.

In the case of `C=C[C@H]1CN2CC[C@H]1C[C@H]2[C@H](OC(=O)OCC)c1ccnc2ccc(OC)cc12`, the Potency result is “inactive”.

Take `N#CC1(N2CCCCC2)CCCCC1`: the Potency result is “inactive”.

As for `C[C@]12CC[C@H](OS(=O)(=O)O)CC1=CC[C@@H]1[C@@H]2CC[C@]2(C)C(=O)CC[C@@H]12`, the Potency result was “inactive”.

`c1ccc2c(c1)Sc1ccccc1N2CC1CN2CCC1CC2` (stereo not given): the Potency result is “inactive”.

Consider `CN(C)[C@H](Cc1ccccc1)c1ccccc1`, for which the Potency result was “inactive”.

For `ClC1=C(Cl)[C@]2(Cl)[C@@H]3[C@@H](Cl)[C@H]4O[C@H]4[C@@H]3C1(Cl)C2(Cl)Cl`, the Potency result was “inactive”.

With `C#CC(C)(O)CC` (stereo not given), the Potency result is “inactive”.

With `C[C@]12CC[C@H]3[C@@H](CCC4=C(O)C(=O)CC[C@@H]43)[C@@H]1CC[C@@H]2OC(=O)CCC1CCCC1`, the Potency entry was “inactive”.

On to `Cc1ccccc1-n1c(C)nc2ccccc2c1=O`, for which the Potency result was “inactive”.

As for `CN[C@H]1C[C@@H](N)[C@H](O)[C@@H](O[C@@H]2O[C@H](CO)[C@H](O)[C@@H]3OC4(O[C@H]23)O[C@H](C(N)CO)[C@H](O)[C@H](O)[C@H]4O)[C@@H]1O` (stereo not given in full), the Potency result is “inactive”.

For the compound `C[N+]1([O-])[C@@H]2CC(OC(=O)[C@H](CO)c3ccccc3)C[C@H]1[C@@H]1O[C@@H]12` (stereo not given in full), the Potency entry was “inactive”.

Take `OC[C@@H](O)[C@H]1O[C@@H]2O[C@@H](C(Cl)(Cl)Cl)O[C@@H]2[C@H]1O`: the Potency result is “inactive”.

On to `COc1cc(C[C@H](C)N)c(OC)cc1C`, for which the Potency result was “inactive”.

In the case of `c1ccccc1`, the Potency entry is “inactive”.

Turning to `c1cc2c(c(NC3=NCCN3)c1)CCCC2`, the Potency entry was “inactive”.

Regarding `c1ccc(C2(N3CCCC3)CCCCC2)cc1`, the Potency entry is “inactive”.

For `CNc1ccc(C(=O)CC(O)CCC(C)C2OC(=O)CC(O)CC(=O)CC(O)CC(O)CC(O)CC(O)CC3(O)CC(O)C(C(=O)OC)C(CC(O[C@@H]4O[C@H](C)[C@@H](O)[C@H](N)[C@@H]4O)/C=C/C=C/C=C/C=C/C=C/C=C/C=C/C2C)O3)cc1` (stereo not given in full), the Potency entry is “inactive”.

For the compound `O=C(CS(=O)C(c1ccccc1)c1ccccc1)NO` (stereo not given), the Potency entry is “inactive”.

Take `C[C@@H](Cc1ccccc1)N(C)C`: the Potency entry is “inactive”.
